The whole screen tested about 48,000 compounds, of which about 13,000 (27%) showed an effect of 50% or more. Some of the results follow.
The molecules below were run on Wolbachia pipientis (assay: Anti-Wolbachia Cell-Based Screen). Details: 5 µM.
Type: functional
Set-up: scale not given: in the data most compounds retested in dose-response had high values

Row | Structure (SMILES) | Percent Effect
1 | COC(=O)[C@@H]1Cc2ncn(C)c2CN1S(=O)(=O)c1cccs1 | -9.442%
2 | Cc1ccc(CN(C)Cc2cnc(N3CCOCC3)s2)o1 | 116.2%
3 | CNC(=O)C1CCCN(c2nc(-c3ccco3)nc3c2CCNCC3)C1 (stereo unspecified) | -9.477%
4 | CC(=O)N1CCN(C2CCCCc3ccccc32)CC1 (stereo unspecified) | -7.249%
5 | Cc1c(C(=O)N(C)c2ccccc2)cccc1N(C)S(C)(=O)=O | 104.7%
6 | O=C(NC[C@@H]1CCCO1)c1cc(Br)cnc1N1CCCCC1 | 112.6%
7 | CC1=NN(c2ccc(C(=O)N3CCCC(n4ccnc4)C3)cc2)CC1 (stereo unspecified) | -6.024%
8 | COc1ccc(NC(=O)c2cccc(OC)c2OC)cc1 | -22.1%
9 | O=C(c1cnc2[nH]c(=O)[nH]c(=O)c2c1)N1CCCC1C1CCCCC1 (stereo unspecified) | 5.907%
10 | CC(=O)N(C)CC(=O)Nc1cccc(N2CCN(CC3CC3)CC2)c1 | -2.755%
11 | Cc1csc(CCNC(=O)C2CCCN(C3CCOCC3)C2)n1 (stereo unspecified) | -10.65%
12 | CCN(Cc1nnsc1Cl)C(C)c1ccc(C#N)cc1 (stereo unspecified) | 1.58%
13 | O=C(NCc1ccccn1)c1nnn(-c2ccc(Br)cc2)n1 | 7.96%
14 | CCN1CCN(c2ccc(F)cc2C(C)NCc2noc(C)n2)CC1 (stereo unspecified) | 6.672%
15 | CN1CCN(c2ccc3ccc(C(=O)N4CCCCO4)cn23)CC1.O=C(O)C(F)(F)F | -14.14%
16 | CCn1cnnc1Cc1nc2c([nH]1)CC(c1ccc(Cl)cc1)CNC2=O (stereo unspecified) | 5.995%
17 | CC(=O)N1CC[C@H]2CC(=O)N(C3CCCCC3)CC[C@H]2C1 | -3.423%
18 | O=C(c1cnc(-c2ccco2)s1)N1CCCCC1Cn1cccn1 (stereo unspecified) | 80.46%
19 | N#Cc1ccc(N2CCC3(CC2)COCCN3Cc2cccnc2)cc1.O=C(O)C(F)(F)F | -19.62%
20 | CCc1n[nH]c(C2CN(C(=O)c3ccnc(C)n3)CCO2)n1 (stereo unspecified) | 98.73%
21 | COCC1(C(=O)N2CCC(c3nccn3CC3CC3)CC2)CCC1 | 2.579%
22 | CN(C(=O)CCNC(=O)C1COc2ccccc21)c1ccccc1 (stereo unspecified) | 1.32%

Row | Structure (SMILES) | Percent Effect
23 | COc1cc(NCC(c2ccccn2)N2CCOCC2)ncn1 (stereo unspecified) | -14.18%
24 | CC(C)CC(NC(=O)C1=CCCC1)C(=O)N1CCC(CO)CC1 (stereo unspecified) | 0.4021%
25 | Cc1nc(CN2C[C@@H]3CN(c4ncccn4)C[C@@H]3C2=O)cs1.O=C(O)C(F)(F)F | 2.706%
26 | COc1ccc(C)cc1NC(=O)Nc1cnc(N2CCOCC2)nc1 | 156.3%
27 | FC(F)(F)Cn1ccnc1CN1CCOC(Cn2cccn2)C1 (stereo unspecified) | -0.9498%
28 | O=C(NCC1CC1)C1CN(C(=O)c2cccc(Cl)c2)CC12CCOCC2 (stereo unspecified) | -0.2514%
29 | Cc1ccc(C(C)(O)CNC(=O)c2sccc2Br)o1 (stereo unspecified) | 16.11%
30 | CC(C)NC(=O)N1CC[C@@H]2CN(Cc3cccc(Cl)c3)S(=O)(=O)[C@@H]2CC1 | -12.85%
31 | Cc1cc(-n2cnnn2)n2ncnc2n1 | 118.9%
32 | CS(=O)(=O)c1ccc(OCCNCc2cccc(F)c2)cc1 | -4.841%
33 | CN(CC(=O)N(C)C1CCN(CC2CCOC2)CC1)c1ccccc1 (stereo unspecified) | -6.754%
34 | O=C(c1ccnc(N2CCOC(C(F)(F)F)C2)c1)N1CCOCC1 (stereo unspecified) | 126.7%
35 | CCN1Cc2c(C(=O)NCC3CC3)ncn2-c2ccccc2S1(=O)=O | 19.38%
36 | N[C@H]1CN(C(=O)Cc2ccc(CO)cc2)C[C@@H]1C1CC1 | -4.225%
37 | COc1ccccc1-c1ncc(CN2CCCC[C@H](N(C)C)C2)s1 | -5.387%
38 | CSCc1noc(Cn2ccc3ccccc3c2=O)n1 | 6.504%
39 | COCCN(CCC#N)S(=O)(=O)c1cc(F)cc(F)c1 | -7.872%
40 | CN(C)C(=O)[C@H]1C[C@@H]2CN(C(=O)NCC3CCCCC3)C[C@H]1O2 | -9.234%
41 | Cc1nnc2n1CCN(C(=O)c1cc(C)n(-c3ccccn3)c1C)C2 | -6.785%
42 | CC(C)Sc1ncccc1C(=O)NCc1ccc(O)cc1 | 102.9%
43 | Cc1nc(C)n(CC2CN(CC(=O)Nc3nccs3)CCO2)n1 (stereo unspecified) | 1.962%
44 | COCCO[C@H]1COCCN(Cc2ccc(OC)cc2)C1 | -5.552%

Row | Structure (SMILES) | Percent Effect
45 | CC(C)c1nccn1CCCNC(=O)c1ccc(-c2cnn(C)c2)nc1 | 3.735%
46 | COC(=O)Cc1cccc(NC(=O)Cc2cc(C)[nH]n2)c1 | 1.53%
47 | COc1ccc2c(ccn2CCC(=O)/N=c2\[nH]nc(C3CCCO3)s2)c1 (stereo unspecified) | 126.4%
48 | COc1ccc(CNC(=O)NCC2CCOC2)c(C(F)(F)F)c1 (stereo unspecified) | -17.58%
49 | O=C(O)C(F)(F)F.O=C(O)C(F)(F)F.c1csc(CN2Cc3nc(CN4CCCC4)oc3C2)c1 | 109.9%
50 | CCCNC(=O)C(C)N1CCC(C(=O)Nc2cnn(CC)c2)CC1 (stereo unspecified) | 103.7%
51 | COc1ccc(Cl)cc1NCC(=O)N(Cc1ccncc1)C1CC1 | 10.17%
52 | Cc1n[nH]c(C2CN(C(=O)c3cc(C4CC4)[nH]n3)CCO2)n1 (stereo unspecified) | 6.266%
53 | COc1cn(-c2ccccc2)nc1C(=O)NCCN1CCCC(C)C1 (stereo unspecified) | 85.45%
54 | COCCO[C@H]1CCN(C(=O)c2ccno2)[C@H]1Cc1cnn(C)c1 | -8.767%
55 | COc1ncnc2c1CCN(C(=O)NCc1cccnc1)CC2.O=C(O)C(F)(F)F | 5.156%
56 | O=C(c1ccoc1)N1Cc2cnn(CC3CC3)c2C(COCC2CC2)C1 (stereo unspecified) | 83.82%
57 | Cc1cc(C(=O)NS(=O)(=O)Cc2ccon2)c(C)o1 | 30.96%
58 | CN(CC(=O)NC(C)(C)C)Cc1nc(-c2ccccc2)c[nH]1 | -12.75%
59 | O=C(c1ccccc1-c1nc[nH]n1)N1CCOC(C(F)(F)F)C1 (stereo unspecified) | -3.819%
60 | COc1ccccc1CN1CC(OC)CN(C(=O)CC(C)C)CC1=O (stereo unspecified) | 106.9%
61 | CCCc1cc(C(=O)N2CCCN(c3cccnn3)CC2)[nH]n1 | -4.631%
62 | c1cnnc(N2CCCC(NCc3cccc4c3OCO4)C2)c1 (stereo unspecified) | 3.932%
63 | COCc1ncn2c1CN(S(=O)(=O)c1cccs1)CCC2 | -6.89%
64 | COc1cccc(OCc2cc(C(=O)NC[C@H]3CCCN3)n[nH]2)c1 | -9.254%
65 | Cc1noc(CCCC(=O)NC(C)c2nnc3n2CCC3)n1 (stereo unspecified) | -11.73%
66 | O=C(NCC(O)c1ccsc1)c1sccc1OC(F)F (stereo unspecified) | -10.31%

Row | Structure (SMILES) | Percent Effect
67 | O=C1NCCN(Cc2ccoc2)C1CC(=O)N1CCc2sccc2C1 (stereo unspecified) | -12.03%
68 | CC(C)C1CN(S(=O)(=O)c2ccc(C#N)cc2)CCS1 (stereo unspecified) | -10.5%
69 | CN1CCCN(C(=O)c2nc3c(s2)CCCN3CC2CC2)CC1 | 15.57%
70 | CN(C)c1nc(NCc2ccccc2Cn2cccn2)ncc1F | 5.014%
71 | c1ccc(N2CCOCC3(CCCN(c4nccs4)C3)C2)nc1 (stereo unspecified) | 105.2%
72 | O=C(NCCCNCC1CNc2ccnn2C1)c1ccccc1 (stereo unspecified) | -22.14%
73 | CN(Cc1ccc([S+](C)[O-])cc1)c1ccc(C(F)(F)F)cn1 (stereo unspecified) | -27.71%
74 | C[C@H](C(=O)N1Cc2ccccc2CC2(CCCN2C)C1)c1ccccc1 (stereo partly specified) | 111.3%
75 | CC(C)c1ccc(C(C)NC(=O)N2CCC(n3cncn3)CC2)cc1 (stereo unspecified) | -4.399%
76 | Cl.OC1CCN(Cc2c(C3CCCNC3)[nH]c3ncccc23)CC1 (stereo unspecified) | -8.296%
77 | CN(CC1=CCCN(Cc2cccc(C#N)c2)C1)C(=O)c1ccco1 | 6.358%
78 | CN1CC2(CCCN(CCOCc3ccccc3)C2)OC1=O (stereo unspecified) | 96.52%
79 | COC(C(=O)N1CCN(Cc2noc(C)n2)CC1)c1ccccc1 (stereo unspecified) | -8.523%
80 | CCN(CC)Cc1cc(=O)n2c(n1)CN(C(=O)c1ccc[nH]1)CCC2 | 89.92%
81 | COC(=O)N1CCc2ccccc2C1C(=O)NCc1ccco1 (stereo unspecified) | 14.18%
82 | COc1cc(F)ccc1C(C(=O)O)N(C)CCN1CCCC1 (stereo unspecified) | -2.761%
83 | CC(C(=O)NCc1ccc(N2CCCCC2)nc1)n1cncn1 (stereo unspecified) | 91.32%
84 | CCc1ccc(C(=O)N2CCC(O)(CN3CCOCC3)C(C)(C)C2)[nH]1 (stereo unspecified) | -6.859%
85 | CCN(Cc1ccncc1)c1cc(C2CCCNC2)nc(C)n1 (stereo unspecified) | 103.1%
86 | CC(c1ccccn1)N(C)C(=O)CN1CCN(c2ccccn2)CC1 (stereo unspecified) | -2.14%
87 | COCC1(Nc2nc(C)nc3c2cnn3C)CCCC1 | 115.3%
88 | CCn1nnnc1-c1cccc(NC(=O)CCn2cc(C)cn2)c1 | 2.601%

Row | Structure (SMILES) | Percent Effect
89 | COC1CN(C(=O)OCC(C)C)CCC(=O)N(C)c2ccccc21 (stereo unspecified) | 62.93%
90 | CC(=O)N1CCC2(CC1)CN(C(=O)c1cccnc1)c1ccc(F)cc12.O=C(O)C(F)(F)F | 91.49%
91 | Cc1cc(C(=O)CN2C(=O)c3ccccc3CS2(=O)=O)c(C)[nH]1 | 11.78%
92 | O=C(CCSc1ccccc1)NCCn1nc2ccccn2c1=O | 3.117%
93 | O=C(c1ccoc1)N1CCC(NCc2cccnc2)CC1 | -13.71%
94 | NC(=O)C1CCCN(Cc2ccc(C(=O)Nc3cnns3)cc2)C1 (stereo unspecified) | 103.7%
95 | COCCN(Cc1ccccn1)C(=O)C1CCCCCN1C (stereo unspecified) | -8.345%
96 | Cc1nc2cc(-c3nccn3C)nn2c(N2CCCC(O)C2)c1C.Cl (stereo unspecified) | 80.29%
97 | O=C(C1CCOC1)N1CCC(Cn2cc(-c3ccsc3)nn2)CC1 (stereo unspecified) | -11.04%
98 | c1ccc(CCN2CCOC(Cn3cccn3)C2)nc1 (stereo unspecified) | 5.708%
99 | CC(C)Nc1ncccc1C(=O)NCc1cnc(N(C)C)n1C | 23.22%
100 | CCn1ccnc1CN1CCN(C(C)C(=O)NC2CCCCC2)CC1 (stereo unspecified) | -10.14%
101 | O=C(C1CC1)N1CC2(CCN(CC3CC3)CC2)c2cc(F)ccc21.O=C(O)C(F)(F)F | -39.82%
102 | CCOCc1nc(CSc2ccncc2)n(C2CCN(C)CC2)n1 | 13.12%
103 | Cc1noc(-c2cnc(NC(C)C)nc2-c2ccco2)c1C | 118.1%
104 | Cc1nn(C)c(C)c1NC(=O)CN1CCc2c(nc(C(C)C)n2C)C1 | -19.45%
105 | CN(Cc1nc(COc2ccccc2)no1)CC1Cc2ccccc2O1 (stereo unspecified) | -1.217%
106 | CCC1c2cccn2CCN1C(=O)c1ccc2nonc2c1 (stereo unspecified) | -3.198%
